Test results published in PubChem BioAssay (NCATS).
Inconclusive results are not listed. The source made the active and inactive calls. Unless noted, calls come from the whole dose curve; as a rule, active = well fitted curve in the direction sought with a large enough effect; inconclusive = small, poorly fitted or top-dose-only effect, or another doubt; inactive = no such curve, though single readings can be large; an effect the other way counts as inactive or inconclusive.

Columns and labels:
[1] = AP1 Signaling Pathway (AID 357; active = well fitted curve in either direction with a large enough effect, not every such curve was filed as active;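 note: ME-180 reporter cells stimulated with EGF at its EC50 level; % is set by controls: 0 for no effect and ±100 for the full control effect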); details: ME-180 AP-1-bla reporter, EGF-induced, beta-lactamase ratio, 5 h; at 17.2 µM (top of the series) unless noted
Method in brief: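 A ratiometric CCF4 readout (405 nm excitation; 460 and 530 nm emission) quantified AP-1-driven beta-lactamase in ME-180 cells after 5 h with compound and EC50 EGF; AC50 values were derived for activators and inhibitors.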

[2] = molecular target: Cytochrome P450 1A2 (Homo sapiens) (UniProt P05177); assay: p450-cyp1a2 (AID 410; calls by dose curve; note: potency is the fitted concentration of half-maximal effect;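 for activity change, negative = inhibition: -100% = full effect of reference inhibitor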)
Cytochrome P450 1A2 (Homo sapiens), sequence (P05177 whole entry, looked up): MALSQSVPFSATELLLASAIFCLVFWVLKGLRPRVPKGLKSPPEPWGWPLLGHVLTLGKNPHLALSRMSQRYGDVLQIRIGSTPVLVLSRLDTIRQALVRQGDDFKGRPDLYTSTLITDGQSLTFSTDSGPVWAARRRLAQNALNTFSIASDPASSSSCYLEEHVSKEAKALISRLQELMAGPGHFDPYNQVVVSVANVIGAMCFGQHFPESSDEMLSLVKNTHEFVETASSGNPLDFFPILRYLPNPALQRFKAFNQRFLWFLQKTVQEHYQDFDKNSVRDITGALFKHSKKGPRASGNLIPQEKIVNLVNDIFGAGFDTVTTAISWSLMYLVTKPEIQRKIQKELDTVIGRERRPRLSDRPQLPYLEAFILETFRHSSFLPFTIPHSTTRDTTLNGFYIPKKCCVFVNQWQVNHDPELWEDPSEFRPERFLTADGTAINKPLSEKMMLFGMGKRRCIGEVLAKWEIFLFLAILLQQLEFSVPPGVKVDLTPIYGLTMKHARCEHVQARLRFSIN
Method in brief: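 Human CYP1A2 (20nM) demethylated Luciferin-ME at its Km (100uM) in 100mM KPO4. After 10 min compound preincubation, NADPH regeneration ran the reaction 60 min at room temperature. Luciferin was read by luminescence, normalized to 57 uM furafylline.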

[3] = NFAT Signaling Pathway (AID 444; active = well fitted curve in either direction with a large enough effect, not every such curve was filed as active;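 note: carbachol stimulus at about its EC50 of 1 µM final; % is set by controls: 0 for no effect and ±100 for the full control effect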); details: Jurkat NFAT-bla M1, carbachol, beta-lactamase ratio, 5 h; at 17.2 µM (top of the series) unless noted
Method in brief: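 Jurkat cells carrying an NFAT-driven β-lactamase reporter and co-transfected muscarinic M1 receptor were treated with compound plus carbachol (1 uM final, an EC50 level) for 5 h at 37 °C. CCF4 loading followed for 1 h at RT; 460/530 nm ratio gave %activity.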

[4] = molecular target: Glucocorticoid receptor (Homo sapiens) (UniProt P04150); assay: GR-GFP Redistribution (AID 450;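 active = compounds whose dose series gives a full or clear partial fitted curve of increased nuclear translocation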; note: potency is the fitted concentration of half-maximal effect); details: U2OS GR-GFP nuclear translocation, laser cytometry, 2 h
Glucocorticoid receptor (Homo sapiens), sequence (P04150 whole entry, looked up, the tested form may be a part): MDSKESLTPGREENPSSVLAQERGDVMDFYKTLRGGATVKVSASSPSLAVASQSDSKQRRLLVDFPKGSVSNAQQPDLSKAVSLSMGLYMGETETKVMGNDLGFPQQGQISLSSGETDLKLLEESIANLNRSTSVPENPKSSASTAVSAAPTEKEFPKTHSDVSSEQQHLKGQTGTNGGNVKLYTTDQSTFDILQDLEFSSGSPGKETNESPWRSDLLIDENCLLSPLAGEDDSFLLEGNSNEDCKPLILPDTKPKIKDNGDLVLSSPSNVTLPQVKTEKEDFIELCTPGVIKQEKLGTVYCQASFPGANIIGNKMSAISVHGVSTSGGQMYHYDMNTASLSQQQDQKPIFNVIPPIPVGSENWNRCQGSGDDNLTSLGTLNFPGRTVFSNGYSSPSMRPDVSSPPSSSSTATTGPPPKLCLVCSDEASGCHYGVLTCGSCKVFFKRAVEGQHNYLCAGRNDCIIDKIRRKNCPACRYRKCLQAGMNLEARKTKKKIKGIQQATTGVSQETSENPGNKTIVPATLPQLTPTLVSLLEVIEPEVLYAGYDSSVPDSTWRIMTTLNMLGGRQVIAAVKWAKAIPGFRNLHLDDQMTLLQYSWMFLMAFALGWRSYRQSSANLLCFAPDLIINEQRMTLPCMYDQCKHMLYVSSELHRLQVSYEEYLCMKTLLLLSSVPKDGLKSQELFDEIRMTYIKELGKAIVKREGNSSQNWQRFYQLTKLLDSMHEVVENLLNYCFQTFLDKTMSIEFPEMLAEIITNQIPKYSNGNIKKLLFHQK

[5] = molecular target: Glucocorticoid receptor (Homo sapiens) (UniProt P04150); assay: GR-EFC Redistribution (AID 451; calls by dose curve; note: potency is the fitted concentration of half-maximal effect); details: CHO-K1 GR-EFC translocation, beta-gal luminescence, 2 h
Method in brief: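 CHO-K1 cells stably expressing nuclear-localized β-gal enzyme acceptor and GR fused C-terminally to the enzyme donor fragment; ligand-driven nuclear translocation restores β-gal by complementation. Compounds titrated up to 46 uM final, 2 h at 37 °C; luminescence read.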

[6] = molecular target: Mitogen-activated protein kinase 10 (Mus musculus) (UniProt Q61831); assay: JNK3 AlphaScreen Assay (AID 530; active = well fitted curve in either direction with a large enough effect, not every such curve was filed as active;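 note: kinase came from lysate of stimulated human HepG2 cells; signal reports phosphorylation of biotinylated GST-cJun 1-79 at Ser73 with 10 µM ATP; % is set by controls: 0 for no effect and ±100 for the full control effect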)
Method in brief: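 JNK3 came from HepG2 lysates pre-activated with IL-1beta and TNF-alpha and phosphorylated biotinylated GST-cJun (1-79) at 10 uM ATP, pH 7.6, room temperature. Compounds were titrated. AlphaScreen signal used anti-phospho-cJun (Ser73) antibody.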

[7] = molecular target: 3',5'-cyclic-AMP phosphodiesterase 4B (Homo sapiens) (UniProt Q07343); assay: qHTS Assay for Inhibitors of PDE-IV (AID 607; active = well fitted activation curve with a large enough effect in the main read-out, with a control signal flat, not every such curve was filed as active; note: % of control where 0% means no effect)
3',5'-cyclic-AMP phosphodiesterase 4B (Homo sapiens), sequence (Q07343 whole entry, looked up): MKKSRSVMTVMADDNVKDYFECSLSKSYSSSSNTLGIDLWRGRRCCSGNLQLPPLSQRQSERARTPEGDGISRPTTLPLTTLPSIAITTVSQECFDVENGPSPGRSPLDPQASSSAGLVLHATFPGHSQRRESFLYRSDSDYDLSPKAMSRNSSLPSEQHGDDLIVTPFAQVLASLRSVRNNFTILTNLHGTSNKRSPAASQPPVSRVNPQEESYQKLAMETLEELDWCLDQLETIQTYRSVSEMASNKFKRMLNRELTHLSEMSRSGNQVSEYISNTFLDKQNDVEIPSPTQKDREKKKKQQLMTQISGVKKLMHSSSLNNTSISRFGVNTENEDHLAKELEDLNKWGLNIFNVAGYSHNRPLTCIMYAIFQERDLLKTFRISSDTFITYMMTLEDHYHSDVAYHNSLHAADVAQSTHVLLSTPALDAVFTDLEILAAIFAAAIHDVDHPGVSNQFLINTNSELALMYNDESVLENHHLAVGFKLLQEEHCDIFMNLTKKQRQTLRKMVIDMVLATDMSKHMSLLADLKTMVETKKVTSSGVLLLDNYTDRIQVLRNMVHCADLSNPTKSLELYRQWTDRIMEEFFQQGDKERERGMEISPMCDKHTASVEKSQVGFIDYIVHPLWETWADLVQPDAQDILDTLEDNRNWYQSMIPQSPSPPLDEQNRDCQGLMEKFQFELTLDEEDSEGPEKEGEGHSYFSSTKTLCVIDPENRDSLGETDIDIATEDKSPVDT
Method in brief: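 HEK293 ACTOne cells with CNG channel (1000/well), endogenous PDE4; membrane potential dye, compounds up to 22.9 uM final. Fluorescence Ex 535/Em 590; RO 20-1724 (100 uM final) as reference.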

[8] = molecular target: Guanine nucleotide-binding protein G(i) subunit alpha-1 (Homo sapiens) (UniProt P63096); assay: qHTS Assay for Inhibitors of RGS12 GoLoco Motif Activity (Green Fluorophore) (AID 879);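 note: 0% = labeled peptide with Gαi1 and full inhibition = labeled peptide alone without protein; negative values mean loss of peptide binding seen as reduced polarization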
Guanine nucleotide-binding protein G(i) subunit alpha-1 (Homo sapiens), sequence (P63096 whole entry, looked up): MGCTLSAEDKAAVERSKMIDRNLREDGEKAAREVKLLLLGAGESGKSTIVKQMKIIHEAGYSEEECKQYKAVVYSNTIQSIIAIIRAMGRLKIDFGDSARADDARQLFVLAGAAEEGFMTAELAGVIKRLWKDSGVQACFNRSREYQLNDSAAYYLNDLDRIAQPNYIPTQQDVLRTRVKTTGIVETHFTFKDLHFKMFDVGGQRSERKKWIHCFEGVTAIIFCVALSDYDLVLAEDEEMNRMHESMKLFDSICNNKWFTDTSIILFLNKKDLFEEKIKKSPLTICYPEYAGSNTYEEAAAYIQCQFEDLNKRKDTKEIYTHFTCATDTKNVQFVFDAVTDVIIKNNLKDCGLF
Method in brief: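 Fluorescence polarization assay: 50 nM Gαi1 with 10 nM FITC-labeled RGS12 GoLoco peptide in 10 mM Tris pH 7.5, 150 mM NaCl, 0.1 mM GDP, 0.05% NP40, 10 min at room temperature with compound.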

[9] = molecular target: Cytochrome P450 3A4 (Homo sapiens) (UniProt P08684); assay: qHTS Assay for Inhibitors and Substrates of Cytochrome P450 3A4 (AID 884); note: potency is the fitted concentration of half-maximal effect; nearly all actives have a fitted effect of over 50% in size
Method in brief: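 20 nM human CYP3A4 with 25 uM Luciferin-PPXE (at KM) in 200 mM KPO4, preincubated 10 min with compound; NADPH regeneration started a 60 min RT reaction. Luciferin detected by luminescence, normalized to 57 uM ketoconazole as full inhibition.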

[10] = molecular target: Cytochrome P450 3A4 (Homo sapiens) (UniProt P08684); assay: qHTS Assay for Activators of Cytochrome P450 3A4 (AID 885); note: nearly all actives have a fitted effect of over 65% in size
Method in brief: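 Human CYP3A4 (20 nM) with Luciferin-PPXE at 25 uM (its KM) in 200 mM KPO4; 10 min compound preincubation, then NADPH regeneration and 60 min reaction at RT. Luciferin read by luminescence; normalized to 57 uM ketoconazole full inhibition.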

[11] = molecular target: Muscarinic acetylcholine receptor M1 (Rattus norvegicus) (UniProt P08482); assay: qHTS Assay for Antagonists of Acetylcholine Muscarinic M1 Receptor: Kinetic Measurement of Intracellular Calcium Response (AID 943);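 note: Fluo-4 calcium signal as peak divided by basal fluorescence over 4 min; nearly all actives have a fitted effect of over 75% in size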
Muscarinic acetylcholine receptor M1 (Rattus norvegicus), sequence (P08482 whole entry, looked up): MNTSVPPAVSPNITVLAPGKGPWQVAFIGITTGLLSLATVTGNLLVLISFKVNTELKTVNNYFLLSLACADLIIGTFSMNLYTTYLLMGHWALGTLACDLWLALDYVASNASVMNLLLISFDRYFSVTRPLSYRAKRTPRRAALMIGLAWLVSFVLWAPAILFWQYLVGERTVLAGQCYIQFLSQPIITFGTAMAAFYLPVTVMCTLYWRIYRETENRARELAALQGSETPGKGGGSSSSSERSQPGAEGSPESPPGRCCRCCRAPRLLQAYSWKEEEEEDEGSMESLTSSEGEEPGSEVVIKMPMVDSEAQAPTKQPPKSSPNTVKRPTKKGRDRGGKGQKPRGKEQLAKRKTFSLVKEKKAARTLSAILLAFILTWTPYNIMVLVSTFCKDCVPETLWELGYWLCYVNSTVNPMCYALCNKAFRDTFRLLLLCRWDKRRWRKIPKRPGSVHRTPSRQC
Method in brief: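 CHO cells stably expressing rat M1 were loaded with no-wash Fluo-4 dye for 1 h at 37C, pre-incubated 10 min with compound, then challenged with EC80 carbachol (100 nM final); kinetic calcium read 4 min, peak/basal ratio.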

[12] = molecular target: Muscarinic acetylcholine receptor M1 (Rattus norvegicus) (UniProt P08482); assay: qHTS Assay for Antagonists of Acetylcholine Muscarinic M1 Receptor: Measurement of IP-One Response (AID 944); note: nearly all actives have a fitted effect of over 75% in size
Method in brief: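 CHO cells expressing rat M1 receptor, recovered overnight, were pre-incubated 10 min with compound, then stimulated 30 min with carbachol at EC80 (200 nM) in LiCl-containing buffer, pH 7.4. IP1 accumulation was read by HTRF (620/665 nm).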

[13] = molecular target: Pyruvate kinase (Leishmania mexicana) (UniProt Q27686); assay: qHTS Validation Assay for Inhibitors of Leishmania Mexicana Pyruvate Kinase (AID 945);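 note: 0% = DMSO only neutral control wells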
Pyruvate kinase (Leishmania mexicana), sequence (Q27686 2-499 E452W): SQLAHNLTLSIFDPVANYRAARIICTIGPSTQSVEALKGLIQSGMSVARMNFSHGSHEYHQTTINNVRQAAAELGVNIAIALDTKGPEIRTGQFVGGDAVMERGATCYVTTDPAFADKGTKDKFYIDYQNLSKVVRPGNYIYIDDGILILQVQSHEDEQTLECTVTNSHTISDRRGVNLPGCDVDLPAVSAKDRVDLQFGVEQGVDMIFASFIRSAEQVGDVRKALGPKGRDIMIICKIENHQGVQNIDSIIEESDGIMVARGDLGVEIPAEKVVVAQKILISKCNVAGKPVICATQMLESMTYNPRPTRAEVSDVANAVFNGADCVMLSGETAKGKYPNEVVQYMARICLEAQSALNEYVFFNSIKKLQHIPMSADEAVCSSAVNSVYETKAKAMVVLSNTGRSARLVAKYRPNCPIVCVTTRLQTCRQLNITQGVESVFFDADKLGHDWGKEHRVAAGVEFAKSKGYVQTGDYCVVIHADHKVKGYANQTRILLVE
Method in brief: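 LmPYK E451W 0.2 nM; 0.5 mM PEP, 0.1 mM ADP, 7 mM MgCl2, 50 mM KCl, imidazole pH 7.2, 0.01% Tween 20, 0.05% BSA; 1 h RT; PKLight luminescence; DMSO-normalized.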

[14] = molecular target: Pyruvate kinase PKM (Homo sapiens) (UniProt P14618); assay: qHTS Assay for Activators of Human Muscle Pyruvate Kinase (AID 954; active = well fitted curve in the direction sought with a large enough effect, not every such curve was filed as active;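 note: 0% = uninhibited enzyme and -100% = no enzyme or full thiadiazolimine inhibition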)
Pyruvate kinase PKM (Homo sapiens), sequence (P14618 whole entry, looked up): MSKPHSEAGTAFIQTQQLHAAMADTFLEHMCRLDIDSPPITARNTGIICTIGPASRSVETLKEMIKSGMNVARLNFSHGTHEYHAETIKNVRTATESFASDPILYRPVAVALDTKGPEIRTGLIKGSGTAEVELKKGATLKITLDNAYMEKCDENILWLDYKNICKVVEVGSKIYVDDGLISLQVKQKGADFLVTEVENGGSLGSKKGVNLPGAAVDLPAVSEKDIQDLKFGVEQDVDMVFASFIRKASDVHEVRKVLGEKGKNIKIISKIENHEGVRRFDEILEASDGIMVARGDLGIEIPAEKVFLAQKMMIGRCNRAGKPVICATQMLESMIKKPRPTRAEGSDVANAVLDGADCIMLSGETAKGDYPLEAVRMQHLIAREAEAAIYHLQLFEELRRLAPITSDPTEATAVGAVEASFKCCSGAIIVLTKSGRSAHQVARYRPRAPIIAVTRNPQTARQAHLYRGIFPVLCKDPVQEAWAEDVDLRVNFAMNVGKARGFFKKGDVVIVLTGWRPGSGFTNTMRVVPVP
Method in brief: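 Purified human PKM2 (0.1 nM) with 0.5 mM PEP (Km) and 0.1 mM ADP in 50 mM imidazole pH 7.2, KCl, MgCl2, 1 h at room temperature; ATP formed read by coupled luciferase luminescence. Normalized to no-enzyme/110 uM thiadiazolimine inhibition; 0.3 nM enzyme column for activation.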

[15] = molecular target: Alpha-galactosidase (Coffea arabica) (UniProt Q42656); assay: Counterscreen for Glucocerebrosidase Inhibitors: qHTS Assay for Coffee Bean alpha-Galactosidase at pH 4.5 (AID 957);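 note: plate controls were enzyme alone for no effect and no enzyme for full effect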
Alpha-galactosidase (Coffea arabica), sequence (Q42656 whole entry, looked up): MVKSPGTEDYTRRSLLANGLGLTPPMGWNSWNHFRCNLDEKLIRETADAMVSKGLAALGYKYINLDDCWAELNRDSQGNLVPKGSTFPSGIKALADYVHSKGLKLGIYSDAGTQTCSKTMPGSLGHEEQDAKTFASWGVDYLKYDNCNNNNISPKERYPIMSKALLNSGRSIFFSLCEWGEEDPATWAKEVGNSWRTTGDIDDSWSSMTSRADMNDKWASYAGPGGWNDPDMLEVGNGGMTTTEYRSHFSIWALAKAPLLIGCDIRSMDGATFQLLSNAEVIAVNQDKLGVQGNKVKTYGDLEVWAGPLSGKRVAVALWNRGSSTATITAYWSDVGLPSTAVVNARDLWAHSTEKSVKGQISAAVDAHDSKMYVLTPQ
Method in brief: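 Green coffee bean enzyme (2 nM final) was incubated with compounds (0.7 nM to 77 uM) and 4-methylumbelliferyl alpha-D-galactopyranoside (80 uM final) in 50 mM citric acid, 0.005% Tween-20, pH 4.5, 20 min at room temperature; AC50 from Hill fits.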

[16] = molecular target: Alpha-galactosidase A (Homo sapiens) (UniProt P06280); assay: Counterscreen for Glucocerebrosidase Inhibitors: qHTS Assay for Human alpha-Galactosidase at pH 4.5 (AID 992); note: 0% is about no effect
Alpha-galactosidase A (Homo sapiens), sequence (P06280 whole entry, looked up): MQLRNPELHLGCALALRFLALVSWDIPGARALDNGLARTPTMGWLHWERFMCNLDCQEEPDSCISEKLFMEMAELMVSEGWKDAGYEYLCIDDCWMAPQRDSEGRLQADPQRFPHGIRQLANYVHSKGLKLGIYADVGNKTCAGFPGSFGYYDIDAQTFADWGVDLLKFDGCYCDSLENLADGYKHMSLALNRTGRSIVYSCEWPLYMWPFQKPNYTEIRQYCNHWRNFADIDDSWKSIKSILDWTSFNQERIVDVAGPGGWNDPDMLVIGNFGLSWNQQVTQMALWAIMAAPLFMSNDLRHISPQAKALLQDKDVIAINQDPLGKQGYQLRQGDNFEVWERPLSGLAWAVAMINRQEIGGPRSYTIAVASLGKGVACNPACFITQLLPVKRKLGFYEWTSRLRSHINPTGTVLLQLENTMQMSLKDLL
Method in brief: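 Human enzyme (2 nM) with 80 uM 4-methylumbelliferyl alpha-D-galactopyranoside in 50 mM citric acid, 0.005% Tween-20, pH 4.5, 20 min at room temperature. Compounds 0.7 nM–77 uM; fluorescence Ex 365/Em 440 after pH 10 stop; AC50 from Hill fits.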

[17] = molecular target: alpha-glucosidase (Oryza sativa, rice) (UniProt Q653V4); assay: Counterscreen for Glucocerebrosidase Inhibitors: qHTS Assay for Rice alpha-Glucosidase at pH 5.0 (AID 997);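 note: 0% = full activity with enzyme and -100% = basal without enzyme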
Method in brief: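 Rice alpha-glucosidase (4 nM final) with 400 uM 4-methylumbelliferyl-alpha-D-glucopyranoside in citrate buffer pH 5.0, 20 min at room temperature, stopped at pH 10; fluorescence 365/440 nm, compounds 0.7 nM–77 uM, AC50 from Hill fits.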

[18] = molecular target: Alpha-galactosidase (Coffea arabica) (UniProt Q42656); assay: Counterscreen for Glucocerebrosidase Inhibitors: qHTS Assay for Coffee Bean alpha-Galactosidase at pH 5.9 (AID 998);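 note: plate controls were uninhibited enzyme for no effect and no-enzyme basal signal for full effect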
Method in brief: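 Green coffee bean enzyme (2 nM final) was incubated with compounds (0.7 nM–77 uM) and 4-methylumbelliferyl alpha-D-galactopyranoside (80 uM) in citrate buffer pH 5.9, 20 min at room temperature. High-pH stop; fluorescence 365/440 nm; AC50 from Hill fits.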

[19] = Stat Signaling Pathway (AID 446; active = well fitted curve in either direction with a large enough effect, not every such curve was filed as active;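 note: ME-180 cervical cancer cells given 40 pM IL-6 alongside compound; SIE-controlled beta-lactamase reporter measured as 460/530 nm FRET emission ratio; % is set by controls: 0 for no effect and ±100 for the full control effect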)
Method in brief: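 ME-180 cells carrying a SIE-driven beta-lactamase reporter are stimulated with 40 pM IL-6 for 5 h at 37C in the presence of compound. The 460/530 nm FRET substrate ratio is read after 2.5 h at RT. Data are normalised to 300 pM IL-6 and to 125 nM JAK inhibitor controls.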

[20] = molecular target: Cytochrome P450 2C9 (Homo sapiens) (UniProt P11712); assay: qHTS Assay for Inhibitors and Substrates of Cytochrome P450 2C9 (AID 883); note: % is set by controls: 0 for no effect and ±100 for the full control effect; nearly all actives have a fitted effect of over 60% in size
Method in brief: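 Human CYP2C9 (10nM) hydroxylated Luciferin-H (100uM, at its KM) to luciferin in 25mM KPO4. Compound was preincubated 10 min at 37C, then NADPH regeneration started a 60 min reaction at 37C. Luminescence was read after detection reagent, normalized to 57uM sulphaphenazole.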

[21] = molecular target: Cytochrome P450 2C19 (Homo sapiens) (UniProt P33261); assay: qHTS Assay for Inhibitors and Substrates of Cytochrome P450 2C19 (AID 899); note: % is set by controls: 0 for no effect and ±100 for the full control effect; nearly all actives have a fitted effect of over 60% in size
Method in brief: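 Human CYP2C19 (5nM) with Luciferin-H EGE at 10uM (its KM) in 50mM KPO4 was preincubated with compound for 10 min at 37C. NADPH regeneration started a 60 min 37C reaction. Luciferin was read by luminescence, normalized to 57uM ketoconazole.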

[22] = qHTS Assay for Identification of Small Molecule Antagonists for NFkB Signaling Pathway (AID 895; active = well fitted inhibition curve with a large enough effect in the signal ratio, with a control signal flat, not every such curve was filed as active; the % refers to the signal ratio; note: % is set by controls: 0 for no effect and ±100 for the full control effect)
Method in brief: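 NFkB-bla ME-180 cervical carcinoma cells with beta-lactamase reporter under NFkB response element; compounds added, then TNF alpha at 10 pM final (EC50), 5 h at 37 C. LiveBLAzer substrate 2 h, room temperature; emission 460/530 nm at 405 nm excitation.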

C/C=C(\C)C(=O)O[C@@H]1C(C)=C2[C@H]([C@@H]1OC(=O)CCCCCCC)[C@@](C)(OC(C)=O)C[C@@H](OC(=O)CCC)[C@@]1(O)[C@H]2OC(=O)[C@]1(C)O
inactive: activity change, negative = inhibition [1] 19.3% [at 38 µM] | Potency [4] > 46 µM | Potency [5] > 46 µM | outcome [6] | outcome [7] | Potency [8] | Potency [10] | Potency [11] | Potency [12] | Potency [13] | outcome [14] | outcome [15] | outcome [16] | outcome [17] | outcome [18]
active: Potency [2] 39.8 µM | activity change, negative = inhibition [3] -79.7% [activator] [at 38 µM] | Potency [9] 3.98 µM

CC(=O)OC1(Cc2ccccc2)CN2CCC1c1ccccc12 (stereo unspecified)
inactive: activity change, negative = inhibition [1] -0.0283% | activity change, negative = inhibition [3] -23.5% | outcome [19] | Potency [4] > 46 µM

N[C@]1(C(=O)O)CC[C@@H](C(=O)O)C1
inactive: activity change, negative = inhibition [1] -3.05% [at 38 µM] | Potency [2] | activity change, negative = inhibition [3] 7.68% [at 38 µM] | outcome [19] | Potency [4] > 46 µM | Potency [5] > 46 µM | outcome [7] | Potency [20] | Potency [21]

CCOC(=O)C1=C(C)OC(N)=C(C(=O)OCC)[C@@]12C(=O)N(CC(N)=O)c1ccccc12
inactive: activity change, negative = inhibition [1] 1.68% | activity change, negative = inhibition [3] 2.5% | outcome [19] | Potency [4] > 20.6 µM

N[C@@H]1CCc2cc(O)c(O)cc2C1
inactive: activity change, negative = inhibition [1] -9.85% [at 38 µM] | Potency [2] | activity change, negative = inhibition [3] -2.09% [at 38 µM] | outcome [19] | Potency [4] > 46 µM | Potency [5] > 46 µM | outcome [7] | Potency [8] | Potency [11] | Potency [12] | Potency [13] | outcome [14] | outcome [15] | outcome [16] | outcome [17]

CCCN(CC#CCO)CCC
inactive: activity change, negative = inhibition [1] -3.1% | activity change, negative = inhibition [3] 3.75% | outcome [19] | Potency [4] > 20.6 µM

CC[C@H](CO)NC(=O)[C@@H]1C=C2c3cccc4c3c(cn4C)C[C@@H]2N(C)C1
inactive: activity change, negative = inhibition [1] -3.22% [at 38 µM] | Potency [2] | activity change, negative = inhibition [3] -10.9% [at 38 µM] | outcome [6] | outcome [7] | Potency [22] | Potency [13] | outcome [14] | outcome [15] | outcome [16] | outcome [17] | outcome [18]
